This is one part of a sample in which hits are shown more often than they occur.
IMPase Li cell: membrane-permeable IMPase blocker, potentiated with lithium. Potency, µM (highest dose often 59.4 µM), for the others: at the highest dose activity, negative = IMPase inhibition, hits mostly inhibitors. 210,000 tested, 0.35% active. AID 1457. CHO-M1 cells, IP1 TR-FRET (IP-One), carbachol + lithium;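 also: IP1 builds up when IMPase is blocked and the TR-FRET signal falls; potency is read from the fitted curve at half-maximal effect; plate controls were basal vehicle for no effect and high inhibitor control for full effect; nearly all actives have a fitted effect of over 50% in size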
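Lithium-sensitised IP1 accumulation assay; M1-expressing CHO cells treated 30 min at 37C with compound. Competitive antibody detection by time-resolved FRET followed a 10 min room-temperature lysis step.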
ALOX15B inhib: 15-hLO-2 (ALOX15B) enzyme inhibition; O15296; purified 15hLO-2, xylenol orange hydroperoxide absorbance; Potency, µM (top dose mostly 57.1 µM), for inactives: at the highest dose activity change, negative = inhibition, most hits filed as inhibitors; 110,000 tested, 0.56% active; AID 881; also: potency is read from the fitted curve at half-maximal effect; nearly all actives have a fitted effect of over 60% in size
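Screening format was qHTS against 50 nM purified 15hLO-2 in Hepes pH 7.5 with detergent. Activity follows hydroperoxide formation from 45 uM arachidonic acid, measured as 573:405 nm absorbance ratio of the ferric-xylenol orange complex.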
12-hLO inh: blocks human 12-lipoxygenase activity; P18054; purified 12-hLO, xylenol orange hydroperoxide absorbance; Potency, µM (doses to about 57.1 µM), without a hit: at the top dose activity change, negative = inhibition, hits mostly inhibitors; 150,000 tested, 0.12% active; also: potency is read from the fitted curve at half-maximal effect; nearly all actives have a fitted effect of over 55% in size
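Lipoxygenase turnover measured by absorbance at 573 and 405 nm after Fe-XO development. Human 12hLO 150 nM, arachidonate 40 uM, pH 7.0 Hepes buffer with detergent; 15 min compound preincubation, 30 min reaction.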
IMPase inh: IMPase inhibition in cells; CHO-M1 cells, IP1 accumulation, HTRF TR-FRET ratio; 120,000 tested, under 10 active; inhibition (IP1 accumulation), % at 46.1 µM; active = well fitted curve in the direction sought with a large enough effect in the signal ratio, not every such curve was filed as active; inconclusive = small, poorly fitted or top-dose-only effect, or a change in a side signal; inactive = no such curve, though single readings can be large or run the other way; the % refers to the signal ratio;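 also: cells stimulated with carbachol in lithium chloride buffer; plate controls were DMSO basal wells for no effect and reference inhibitor wells for full effect; higher means more IMPase inhibition seen as more IP1 and lower FRET ratio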
Target sequence (P97697 whole entry, looked up): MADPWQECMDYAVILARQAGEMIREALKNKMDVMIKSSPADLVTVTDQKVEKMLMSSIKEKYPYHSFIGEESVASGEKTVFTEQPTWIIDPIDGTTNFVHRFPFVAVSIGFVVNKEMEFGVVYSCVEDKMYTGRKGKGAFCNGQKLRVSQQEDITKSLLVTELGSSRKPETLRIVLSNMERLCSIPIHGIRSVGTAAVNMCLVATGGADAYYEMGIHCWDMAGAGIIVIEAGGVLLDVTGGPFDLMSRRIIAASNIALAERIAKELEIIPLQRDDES
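The IP-One HTRF competitive assay in carbachol-stimulated CHO-M1 cells quantifies cellular IP1. Compounds spanned up to 46 uM final, and activity is expressed as AC50 from concentration-response fits of the ratio and donor data.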
An asterisk follows results filed as active; [ ] = another dose, or the depositor's remark. Unless noted, calls follow the shape of the dose curve; as a rule, active = well fitted curve in the direction sought with a large enough effect; inconclusive = small, poorly fitted or top-dose-only effect, or another doubt; inactive = no such curve, though single readings can be large; an effect the other way counts as inactive or inconclusive. Unless noted, % is scaled to controls: 0 for no effect and ±100 for the full control effect.

How did CC1=NOC(=O)/C1=C/c1ccc(-c2ccc(Cl)cc2)o1 do in these assays?
IMPase Li cell: 23%[38.3 µM]; ALOX15B inhib: 7.9µM*; 12-hLO inh: inconclusive; IMPase inh: 2

How did Cn1cccc1C(=O)C(=O)Nc1ccc(Cl)cc1 do in these assays?
IMPase Li cell: -1%[38.3 µM]; ALOX15B inhib: -4%; 12-hLO inh: 1%; IMPase inh: 5

Results for CCOc1ncccc1C(=O)OCC(=O)Nc1cc(C(=O)OC)ccc1C(=O)OC ?
IMPase Li cell: -7%[38.3 µM]; ALOX15B inhib: 0%; 12-hLO inh: -5%; IMPase inh: -1

What do the screens show for `O=C(O)/C=C\c1c2ccc(=O)c(O)c-2oc2c(O)c(O)ccc12`?
IMPase Li cell: 7%; ALOX15B inhib: inconclusive; 12-hLO inh: -24%[11.4 µM]

What do the screens show for `CCn1c(=S)[nH]c2c(c1=O)C(C)(C)Cc1ccccc1-2`?
IMPase Li cell: 4.5µM*

What do the screens show for `COC(=O)C1=C(C(=O)OC)[C@@H]2N(Cc3ccccc3)c3ccccc3[C@@]23C[C@@H](C(=O)OC)N(S(=O)(=O)c2cccs2)C3=N1`?
IMPase Li cell: 2%; 12-hLO inh: 2%[11.4 µM]

Results for COc1ccc(Cl)cc1NC(=S)NCCC(c1ccccc1)c1ccccc1 ?
IMPase Li cell: 15%; 12-hLO inh: inconclusive; IMPase inh: -9

Results for CCN(CC)c1ccc(/C=N/NC(=S)NCc2ccccc2)cc1 ?
IMPase Li cell: 16%[38.3 µM]; ALOX15B inhib: inconclusive; 12-hLO inh: 25µM*; IMPase inh: 7

What do the screens show for `CCCCOc1ccc(CSCCNC(=S)Nc2ccccc2)cc1`?
IMPase Li cell: 11%; 12-hLO inh: -27%; IMPase inh: -5

What do the screens show for `CCOC(=O)c1cc(C(=O)OCC)c(=O)[nH]c1C`?
IMPase Li cell: -3%; 12-hLO inh: -4%

Results for COc1ccccc1CNc1ccc(N2CCCCC2)cc1 ?
IMPase Li cell: 37%[38.3 µM]; ALOX15B inhib: -13%[2.29 µM]; 12-hLO inh: -8%; IMPase inh: 2

What do the screens show for `CC1(C)CC(Nc2ccc(Nc3ccccc3)cc2)CC(C)(C)N1`?
IMPase Li cell: 15%; ALOX15B inhib: 4µM*; 12-hLO inh: inconclusive

How did Cc1scc(-c2n[nH]c(=S)n2C(C)c2ccccc2)c1C (centres undefined) do in these assays?
IMPase Li cell: 14%; 12-hLO inh: -13%

Results for Cc1[nH][nH]c(=O)c1C(c1ccc(-c2ccc(Cl)cc2Cl)o1)c1c(C)[nH][nH]c1=O ?
IMPase Li cell: 32%[38.3 µM]; ALOX15B inhib: 5%; 12-hLO inh: -13%; IMPase inh: -5

What do the screens show for `CCNc1ncc2nc(-c3ccccc3)c(=O)n(CCc3ccccc3)c2n1`?
IMPase Li cell: -27%; ALOX15B inhib: 2%; 12-hLO inh: -8%

Results for Cc1ccc(-c2nnc3c4ccccc4c(C)nn23)cc1NC(=O)c1ccccc1 ?
IMPase inh: -4

Results for N#Cc1sc2nc(-c3cccs3)cc(-c3ccc(Cl)cc3)c2c1N ?
IMPase Li cell: 10µM*; ALOX15B inhib: -8%; 12-hLO inh: -18%; IMPase inh: inconclusive

What do the screens show for `Fc1ccc(C2CC(c3ccco3)=NN2c2ccccc2)cc1` (centres undefined)?
IMPase Li cell: -1%[38.3 µM]; ALOX15B inhib: inconclusive; 12-hLO inh: inconclusive; IMPase inh: -16

What do the screens show for `Cc1nc(NC(=O)c2ccc(OCC(C)C)cc2)sc1Cc1ccc2c(c1)OCO2`?
IMPase Li cell: 10%

How did N#Cc1c(-c2ccccc2)nc(SCc2nc(N)nc(N3CCCCC3)n2)[nH]c1=O do in these assays?
IMPase Li cell: 4.5µM*; ALOX15B inhib: -5%; 12-hLO inh: 2%; IMPase inh: -15

Results for Cc1ccc2nc(-c3ccc(NC(=O)CCS(=O)(=O)c4ccccc4)cc3)sc2c1 ?
IMPase Li cell: 13µM*; 12-hLO inh: -3%; IMPase inh: -12

How did Oc1c(Cl)cc(C(c2cc(Cl)c(O)c(Cl)c2)C(c2cc(Cl)c(O)c(Cl)c2)c2cc(Cl)c(O)c(Cl)c2)cc1Cl do in these assays?
IMPase Li cell: -4%; ALOX15B inhib: 4µM*; 12-hLO inh: -29%[11.4 µM]

Results for COc1ccc(-c2nc3cnc(N4CCOCC4)nc3n(C[C@H]3CCCO3)c2=O)cc1 ?
IMPase Li cell: -3%; ALOX15B inhib: -6%

What do the screens show for `O=C(O)c1ccc(CNc2ccccc2C(=O)O)cc1`?
IMPase Li cell: 10µM*; ALOX15B inhib: 1%; 12-hLO inh: 5%; IMPase inh: -5

What do the screens show for `O=C(O[C@@H]1Cc2c(O)cc(O)cc2OC1c1ccc(O)c(O)c1)c1cc(O)c(O)c(O)c1` (some centres undefined)?
IMPase Li cell: -6%; ALOX15B inhib: inconclusive; 12-hLO inh: -24%

What do the screens show for `COc1ccc(-c2nnc3ccc(SCC(=O)NCC4CCCO4)nn23)cc1` (centres undefined)?
IMPase Li cell: 32%[38.3 µM]; ALOX15B inhib: 8%[11.4 µM]; 12-hLO inh: 0%; IMPase inh: 1[1.84 µM]

Results for Cn1c(=S)[nH]c2c(c1=O)C(C)(C)Cc1ccccc1-2 ?
IMPase Li cell: 1.4µM*

How did CN(C)CCN1C(=O)C(O)=C(C(=O)c2cc3ccccc3o2)C1c1cccc(Br)c1 (centres undefined) do in these assays?
IMPase Li cell: 11µM*; ALOX15B inhib: 22%; 12-hLO inh: -6%; IMPase inh: inconclusive

Results for CN(C)c1ccc(N2CN=C3SCC(=O)N3C2)cc1 ?
IMPase Li cell: 58%[38.3 µM]; ALOX15B inhib: 16µM*; 12-hLO inh: -13%; IMPase inh: 33

Results for CC(C)[C@H](N=Cc1ccccc1O)C(=O)O ?
IMPase Li cell: -9%; ALOX15B inhib: -4%[11.4 µM]; 12-hLO inh: -3%[11.4 µM]

Results for COc1nc(C)nc2c1sc(=S)n2C ?
IMPase Li cell: 22µM*; ALOX15B inhib: -6%; 12-hLO inh: -9%; IMPase inh: 2

Results for COc1ccccc1NC(=S)NC(=O)C(C)(C)C ?
ALOX15B inhib: -24%; 12-hLO inh: 13µM*; IMPase inh: -4

Results for C#CCN1C(C)=C(C(=O)OC)[C@@H](c2cccc([N+](=O)[O-])c2)C(C(=O)OCC)=C1C ?
ALOX15B inhib: -9%; 12-hLO inh: -4%; IMPase inh: 11

What do the screens show for `O=C(NC1CCCCC1)C(=S)NCCc1ccccc1`?
IMPase Li cell: 4%

How did S=C(NCCc1ccccc1)NCCc1ccccc1 do in these assays?
IMPase Li cell: 0%; 12-hLO inh: -16%

How did CC(=O)[C@@H]1[C@H]2[C@H](C(=O)[C@H]3OC[C@@H]2O3)[C@H]2C=Cc3ccccc3N21 do in these assays?
IMPase Li cell: 352%; ALOX15B inhib: -21%; 12-hLO inh: -9%; IMPase inh: inconclusive

How did Cc1ccc(Sc2c(O)c3ccccc3n(C)c2=O)cc1 do in these assays?
IMPase Li cell: 10µM*; 12-hLO inh: -5%

What do the screens show for `N#Cc1nc(-c2cccs2)oc1N1CCOCC1`?
IMPase Li cell: 11µM*; ALOX15B inhib: -1%; 12-hLO inh: -2%; IMPase inh: -14

High-throughput results (PubChem BioAssay)
